These results are taken from PubChem BioAssay (NCI).

This is part of a sample that, as a whole, favours compounds with a hit. Of some 79,000 tested, about 15% had one in any assay. A number with no mark means an inactive call. Activity calls are given as the source filed them. Cut-off read from the data, not from the text of the source: active = growth inhibition above about 70%; inactive = the rest.

Experiment [1] can be described thus: NCI Yeast Anticancer Drug Screen. Data for the rad50 strain (AID 155).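 Note: 0% = growth of vehicle-only cultures of the same strain.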 Conditions: S. cerevisiae rad50 strain growth inhibition, hits give high values. Put shortly: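 Relative growth inhibition (compound vs vehicle) was measured in yeast with a defined repair-gene alteration.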
A short description of experiment [2]: NCI Yeast Anticancer Drug Screen. Data for the mec2-1 strain (AID 157). Conditions: S. cerevisiae mec2-1 strain, hits give high values. Put shortly: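 Using mec2-1 yeast: add compound, measure growth, express inhibition versus vehicle-treated cultures.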
Experiment [3] is described as follows: NCI Yeast Anticancer Drug Screen. Data for the sgs1 mgt1 strain (AID 161).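 Note: 0% = growth of cultures given vehicle only.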 Particulars: S. cerevisiae sgs1 mgt1 strain, hits give high values. Put shortly:
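Growth of a repair-deficient yeast mutant was monitored after compound treatment and expressed as inhibition relative to vehicle-treated cultures.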

A short description of experiment [4]: NCI Yeast Anticancer Drug Screen. Data for the cln2 rad14 strain (AID 165).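 Note: 0% = growth equal to vehicle treated cultures.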 Particulars: S. cerevisiae cln2 rad14 strain, hits give high values. Summed up: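 Yeast strain cln2 rad14, bearing defects in cell cycle control and DNA repair, serves as the test system; values reflect growth inhibition compared with vehicle.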
Experiment [5] can be described thus: NCI Yeast Anticancer Drug Screen. Data for the bub3 strain (AID 167). Conditions: S. cerevisiae bub3 mutant strain, hits give high values. Put shortly: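 Screening used yeast with an engineered genetic alteration affecting cell cycle control. Compound-exposed cultures were compared with vehicle cultures, and reduced growth was taken as inhibition.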
Experiment [6] in a line: NCI Yeast Anticancer Drug Screen. Data for the mlh1 rad18 strain (AID 175). Conditions: S. cerevisiae mlh1 rad18 strain growth inhibition, hits give high values. Put shortly: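 Steps: expose repair-defective yeast to compound; measure growth; express inhibition against vehicle-treated controls.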
Setting [7] is: at 5.0 µM (retest, dose inferred, filed as 0.5).
The mark [8] stands for this setting: at 50.0 µM (retest, dose inferred, filed as 5.0).

`COc1cc(/C=C(/C)[N+](=O)[O-])ccc1O`: the growth inhibition was 90% (active) in experiment [1] (setting [7]); 99% (active) in experiment [1] (setting [8]); 99.1% (active) in experiment [1] (at 50.0 µM); 13% in experiment [2] (setting [7]); 100% (active) in experiment [2] (setting [8]); 99.6% (active) in experiment [2] (at 50.0 µM). For the same compound, the growth inhibition in experiment [3] (setting [7]) is 42%; in experiment [3] (setting [8]), 54%; in experiment [3] (at 50.0 µM), 99.5% (active); in experiment [4] (setting [7]), 19%; in experiment [4] (setting [8]) it was 99% (active); in experiment [4] (at 50.0 µM), 98.6% (active). Besides, the growth inhibition in experiment [5] (setting [7]) was 14%; in experiment [5] (setting [8]) it was 99% (active); in experiment [5] (at 50.0 µM), 99.1% (active); in experiment [6] (setting [7]), 59%; in experiment [6] (setting [8]), 99% (active); in experiment [6] (at 50.0 µM), 99.2% (active).

As for `N#CSCC(=O)O` (tested in a mixture with another compound), the growth inhibition in experiment [1] (setting [7]) is 2%; in experiment [1] (setting [8]) it was -6%; in experiment [1] (at 50.0 µM) it was 0.5%; in experiment [2] (setting [7]), 2%; in experiment [2] (setting [8]), 4%; in experiment [2] (at 50.0 µM), 7.4%. Further, the growth inhibition in experiment [3] (setting [7]) is 3%; in experiment [3] (setting [8]) it was 5%; in experiment [3] (at 50.0 µM) it was 5.85%; in experiment [4] (setting [7]) it was -4%; in experiment [4] (setting [8]) it was 3%; in experiment [4] (at 50.0 µM), 25.1%. Also, the growth inhibition in experiment [5] (setting [7]) was -3%; in experiment [5] (setting [8]), -3%; in experiment [5] (at 50.0 µM) it was 6.3%; in experiment [6] (setting [7]), 0%; in experiment [6] (setting [8]) it was -6%; in experiment [6] (at 50.0 µM) it was -7.75%.

Regarding `C=C1C(=O)O[C@@H]2C[C@@H](C)[C@@H]3C=CC(=O)[C@@]3(C)[C@@H](O)[C@H]12`, the growth inhibition is 16% in experiment [1] (setting [7]); 16% in experiment [1] (setting [8]); 9.25% in experiment [1] (at 50.0 µM); 2% in experiment [2] (setting [7]); 19% in experiment [2] (setting [8]); 17.4% in experiment [2] (at 50.0 µM). In addition, the growth inhibition was 3% in experiment [3] (setting [7]); 31% in experiment [3] (setting [8]); 27.5% in experiment [3] (at 50.0 µM); 11% in experiment [4] (setting [7]); 14% in experiment [4] (setting [8]); 22.1% in experiment [4] (at 50.0 µM). Also, the growth inhibition is -18% in experiment [5] (setting [7]); 3% in experiment [5] (setting [8]); 22.9% in experiment [5] (at 50.0 µM); 11% in experiment [6] (setting [7]); 27% in experiment [6] (setting [8]); 32.2% in experiment [6] (at 50.0 µM).

For the compound `Nc1nc(N)c(-c2ccc(Cl)c(Cl)c2)c(COc2ccc(CNC(=O)Nc3cccc(S(=O)(=O)F)c3)cc2Cl)n1`, the growth inhibition in experiment [1] (setting [7]) was 2%; in experiment [1] (setting [8]) it was 11%; in experiment [1] (at 50.0 µM), 26.8%; in experiment [2] (setting [7]) it was -5%; in experiment [2] (setting [8]), 10%; in experiment [2] (at 50.0 µM), 58.9%. Moreover, the growth inhibition in experiment [3] (setting [7]) is -4%; in experiment [3] (setting [8]), 6%; in experiment [3] (at 50.0 µM), 74.8% (active); in experiment [4] (setting [7]), -6%; in experiment [4] (setting [8]), 11%; in experiment [4] (at 50.0 µM), -4.6%. The growth inhibition is 0% in experiment [5] (setting [7]); 20% in experiment [5] (setting [8]); 13.2% in experiment [5] (at 50.0 µM); 2% in experiment [6] (setting [7]); 42% in experiment [6] (setting [8]); 66.4% in experiment [6] (at 50.0 µM).

Turning to `CC(=O)Nc1ccccc1[As](OC(C)=O)c1ccccc1` (stereo not given), the growth inhibition is 18% in experiment [1] (setting [7]); 97% (active) in experiment [1] (setting [8]); 99.3% (active) in experiment [1] (at 50.0 µM); 11% in experiment [2] (setting [7]); 99% (active) in experiment [2] (setting [8]); 99.4% (active) in experiment [2] (at 50.0 µM). Further, the growth inhibition was 28% in experiment [3] (setting [7]); 98% (active) in experiment [3] (setting [8]); 99.5% (active) in experiment [3] (at 50.0 µM); 99% (active) in experiment [4] (setting [7]); 84% (active) in experiment [4] (setting [8]); 98.7% (active) in experiment [4] (at 50.0 µM). Moreover, the growth inhibition in experiment [5] (setting [7]) was -3%; in experiment [5] (setting [8]), 99% (active); in experiment [5] (at 50.0 µM) it was 99.5% (active); in experiment [6] (setting [7]), 29%; in experiment [6] (setting [8]) it was 98% (active); in experiment [6] (at 50.0 µM) it was 99% (active).

In the case of `CC(C)[CH2][Sn](=[O])[c]1ccccc1`, the growth inhibition was 8% in experiment [1] (setting [7]); 18% in experiment [1] (setting [8]); 99.3% (active) in experiment [1] (at 50.0 µM); 5% in experiment [2] (setting [7]); 11% in experiment [2] (setting [8]); 99.6% (active) in experiment [2] (at 50.0 µM). The growth inhibition is 5% in experiment [3] (setting [7]); 14% in experiment [3] (setting [8]); 99.5% (active) in experiment [3] (at 50.0 µM); 2% in experiment [4] (setting [7]); 10% in experiment [4] (setting [8]); 94.8% (active) in experiment [4] (at 50.0 µM). Moreover, the growth inhibition in experiment [5] (setting [7]) was 8%; in experiment [5] (setting [8]), 10%; in experiment [5] (at 50.0 µM), 99.5% (active); in experiment [6] (setting [7]), 5%; in experiment [6] (setting [8]), 22%; in experiment [6] (at 50.0 µM) it was 99.2% (active).

Consider `O=C(CBr)Nc1ccc(Cl)cc1`, for which the growth inhibition in experiment [1] (setting [7]) was 99% (active); in experiment [1] (setting [8]) it was 99% (active); in experiment [1] (at 50.0 µM), 98.8% (active); in experiment [2] (setting [7]), 99% (active); in experiment [2] (setting [8]), 99% (active); in experiment [2] (at 50.0 µM), 99.3% (active). Besides, the growth inhibition was 99% (active) in experiment [3] (setting [7]); 99% (active) in experiment [3] (setting [8]); 99.6% (active) in experiment [3] (at 50.0 µM); 98% (active) in experiment [4] (setting [7]); 99% (active) in experiment [4] (setting [8]); 98.7% (active) in experiment [4] (at 50.0 µM). For the same compound, the growth inhibition in experiment [5] (setting [7]) is 98% (active); in experiment [5] (setting [8]), 99% (active); in experiment [5] (at 50.0 µM), 99.4% (active); in experiment [6] (setting [7]) it was 98% (active); in experiment [6] (setting [8]), 98% (active); in experiment [6] (at 50.0 µM), 99.2% (active).

Turning to `CCC[CH2][Sn]1([CH2]CCC)[O]CC(C)[O]1` (stereo not given), the growth inhibition in experiment [1] (setting [7]) was 33%; in experiment [1] (setting [8]), 95% (active); in experiment [1] (at 50.0 µM), 86% (active); in experiment [2] (setting [7]), 30%; in experiment [2] (setting [8]), 97% (active); in experiment [2] (at 50.0 µM), 90% (active). Further, the growth inhibition was 42% in experiment [3] (setting [7]); 68% in experiment [3] (setting [8]); 88.2% (active) in experiment [3] (at 50.0 µM); 34% in experiment [4] (setting [7]); 64% in experiment [4] (setting [8]); 87.2% (active) in experiment [4] (at 50.0 µM). The growth inhibition in experiment [5] (setting [7]) is 48%; in experiment [5] (setting [8]), 97% (active); in experiment [5] (at 50.0 µM), 88.3% (active); in experiment [6] (setting [7]), 53%; in experiment [6] (setting [8]), 96% (active); in experiment [6] (at 50.0 µM), 86.7% (active).

As to `O=[N+]([O-])/C=C/c1ccccc1Cl`, the growth inhibition is 91% (active) in experiment [1] (setting [7]); 98% (active) in experiment [1] (setting [8]); 90.8% (active) in experiment [1] (at 50.0 µM); 99% (active) in experiment [2] (setting [7]); 99% (active) in experiment [2] (setting [8]); 92.8% (active) in experiment [2] (at 50.0 µM). For the same compound, the growth inhibition in experiment [3] (setting [7]) is 67%; in experiment [3] (setting [8]) it was 98% (active); in experiment [3] (at 50.0 µM), 93.3% (active); in experiment [4] (setting [7]), 68%; in experiment [4] (setting [8]) it was 98% (active); in experiment [4] (at 50.0 µM) it was 92.2% (active). In addition, the growth inhibition was 98% (active) in experiment [5] (setting [7]); 99% (active) in experiment [5] (setting [8]); 91% (active) in experiment [5] (at 50.0 µM); 99% (active) in experiment [6] (setting [7]); 99% (active) in experiment [6] (setting [8]); 91.2% (active) in experiment [6] (at 50.0 µM).

For `Cc1cc(C)c(C[N+](C)(C)C)c(C)c1C`, the growth inhibition in experiment [1] (setting [7]) was 82% (active); in experiment [1] (setting [8]) it was 98% (active); in experiment [1] (at 50.0 µM) it was 98.5% (active); in experiment [2] (setting [7]) it was 57%; in experiment [2] (setting [8]), 99% (active); in experiment [2] (at 50.0 µM), 99.7% (active). For the same compound, the growth inhibition in experiment [3] (setting [7]) is 86% (active); in experiment [3] (setting [8]), 98% (active); in experiment [3] (at 50.0 µM), 99.7% (active); in experiment [4] (setting [7]) it was 75% (active); in experiment [4] (setting [8]) it was 98% (active); in experiment [4] (at 50.0 µM), 98.7% (active). For the same compound, the growth inhibition in experiment [5] (setting [7]) is 78% (active); in experiment [5] (setting [8]), 98% (active); in experiment [5] (at 50.0 µM), 99.4% (active); in experiment [6] (setting [7]) it was 88% (active); in experiment [6] (setting [8]) it was 96% (active); in experiment [6] (at 50.0 µM), 98.9% (active).
